Experimental data from PubChem BioAssay (EPA / NIEHS).
Active and inactive are the calls of the source. The calls were made as follows: active = hit-call score of the fitted dose curve at least 0.9, where 1 is the maximum; inactive = score below 0.9.

read-out: CD38, CD38 (gene 952); assay: BSK_SAg_CD38: BioMAP Diversity Plus: SAg Assay for CD38 Biomarker Activity (AID 2283087); details: primary human HUVEC with PBMC; actives raise or lower the signal
In short: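 Fluorescence ELISA of cell-surface CD38 served as the read-out, with either increase or decrease fitted against DMSO controls. Cells were a human umbilical vein endothelium plus PBMC co-culture under SEB/TSST-1 stimulation, measured 24 h after dosing.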

Row | Compound | AC50 | outcome
1 | On1ccccc1=S | 12.2 µM (active) | 
2 | Cn1c(=O)c2c(ncn2C)n(C)c1=O |  | inactive
3 | CC(=O)c1ccc2c(c1)[C@H](NC(=O)c1ccc(F)cc1)[C@@H](O)C(C)(C)O2 |  | inactive
4 | COCCOCCOCCOC |  | inactive
5 | O=c1[nH]c2ccc(S(=O)CCN3CCC(Cc4ccc(F)cc4)CC3)cc2o1 (centres undefined) |  | inactive
6 | CCCN(C1CCN(C(=O)C2CCNCC2)CC1)[C@@H]1CCc2ccc(OC)cc2C1 |  | inactive
7 | C1=CCCC=CCCC=CCC1 |  | inactive
8 | CC(C)CC(C)(O)C#CC(C)(O)CC(C)C (centres undefined) |  | inactive
9 | O=C1CCC(N2C(=O)c3ccccc3C2=O)C(=O)N1 (centres undefined) |  | inactive
10 | CC/C(=C\C(=N/O)C(N)=O)C(C)[N+](=O)[O-] (centres undefined) |  | inactive
11 | CC(O)CN(CCN(CC(C)O)CC(C)O)CC(C)O (centres undefined) |  | inactive
12 | C[C@](N)(Cc1ccc(O)c(O)c1)C(=O)O |  | inactive
13 | CCOC(=O)c1ccc(C2CCC(NC[C@H](O)COc3ccc(O)c(NS(C)(=O)=O)c3)CC2)cc1 (some centres undefined) | 32.4 µM (active) | 
14 | CC[C@H]1OC(=O)[C@H](C)[C@@H](O[C@H]2C[C@@](C)(OC)[C@@H](O)[C@H](C)O2)[C@H](C)[C@@H](O[C@@H]2O[C@H](C)C[C@H](N(C)C)[C@H]2O)[C@](C)(O)C[C@@H](C)C(=O)[C@H](C)[C@@H](O)[C@]1(C)O |  | inactive
15 | CCn1nc(Cc2ccccc2)cc1C1CCN(C[C@H]2C[C@H](N(C)[C@@H](C(=O)O)C(C)C)C[C@@H]2c2cccc(F)c2)CC1 |  | inactive
16 | O=P(OC(CCl)CCl)(OC(CCl)CCl)OC(CCl)CCl | 30 µM (active) | 
17 | O=C(O)c1cc(N=Nc2ccc(S(=O)(=O)Nc3ccccn3)cc2)ccc1O |  | inactive
18 | Oc1ccc2c(c1)-c1ccccc1C2 |  | inactive
19 | CCCCCCCCCCCCc1ccccc1 |  | inactive
20 | CCCC(=O)OCC |  | inactive
21 | CC[C@H](C)C(=O)O[C@H]1C[C@@H](C)C=C2C=C[C@H](C)[C@H](CC[C@@H]3C[C@@H](O)CC(=O)O3)[C@H]21 | 29.8 µM (active) | 
22 | NC(=O)NO |  | inactive
23 | COCCOc1cc2cc(C(=O)NC3CCN(C(C)C)CC3)n(CC(=O)Nc3ccc(Cl)cn3)c2cn1 |  | inactive
24 | COc1ccc(-n2nc(C(F)F)cc2-c2ccc(S(C)=O)cc2)cc1 (centres undefined) |  | inactive
25 | CC(C)(O)c1coc(S(=O)(=O)NC(=O)Nc2c3c(cc4c2CCC4)CCC3)c1 |  | inactive
26 | CCNc1ccccc1 |  | inactive
27 | CC(C)CCCCCCOC(=O)c1ccc(C(=O)OCCCCCCC(C)C)c(C(=O)OCCCCCCC(C)C)c1 |  | inactive
28 | CCCCC(CC)COC(=O)CCCCCCCCC(=O)OCC(CC)CCCC (centres undefined) |  | inactive
29 | Cn1c(=O)cc(Oc2ccc(F)cc2F)c2cnc(NCC(C)(C)O)nc21 |  | inactive

read-out: CD40, CD40 (gene 958); assay: BSK_SAg_CD40: BioMAP Diversity Plus: SAg Assay for CD40 Biomarker Activity (AID 2283088); details: primary human HUVEC with PBMC; actives raise or lower the signal
In short: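 Fluorescence ELISA read-out of CD40 from umbilical vein endothelium plus peripheral blood mononuclear cells, sampled 24 h after dosing. Values come from bidirectional curve fitting with DMSO as baseline.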

Row | Compound | AC50 | outcome
30 | On1ccccc1=S | 27.8 µM (active) | 
31 | Cn1c(=O)c2c(ncn2C)n(C)c1=O |  | inactive
32 | CC(=O)c1ccc2c(c1)[C@H](NC(=O)c1ccc(F)cc1)[C@@H](O)C(C)(C)O2 |  | inactive
33 | COCCOCCOCCOC |  | inactive
34 | O=c1[nH]c2ccc(S(=O)CCN3CCC(Cc4ccc(F)cc4)CC3)cc2o1 (centres undefined) |  | inactive
35 | CCCN(C1CCN(C(=O)C2CCNCC2)CC1)[C@@H]1CCc2ccc(OC)cc2C1 |  | inactive
36 | C1=CCCC=CCCC=CCC1 |  | inactive
37 | CC(C)CC(C)(O)C#CC(C)(O)CC(C)C (centres undefined) |  | inactive
38 | O=C1CCC(N2C(=O)c3ccccc3C2=O)C(=O)N1 (centres undefined) |  | inactive
39 | CC(O)CN(CCN(CC(C)O)CC(C)O)CC(C)O (centres undefined) |  | inactive
40 | C[C@](N)(Cc1ccc(O)c(O)c1)C(=O)O |  | inactive
41 | CCOC(=O)c1ccc(C2CCC(NC[C@H](O)COc3ccc(O)c(NS(C)(=O)=O)c3)CC2)cc1 (some centres undefined) |  | inactive
42 | CC[C@H]1OC(=O)[C@H](C)[C@@H](O[C@H]2C[C@@](C)(OC)[C@@H](O)[C@H](C)O2)[C@H](C)[C@@H](O[C@@H]2O[C@H](C)C[C@H](N(C)C)[C@H]2O)[C@](C)(O)C[C@@H](C)C(=O)[C@H](C)[C@@H](O)[C@]1(C)O |  | inactive
43 | O=P(OC(CCl)CCl)(OC(CCl)CCl)OC(CCl)CCl | 20 µM (active) | 
44 | Oc1ccc2c(c1)-c1ccccc1C2 | 24.8 µM (active) | 
45 | CCCC(=O)OCC |  | inactive
46 | CC[C@H](C)C(=O)O[C@H]1C[C@@H](C)C=C2C=C[C@H](C)[C@H](CC[C@@H]3C[C@@H](O)CC(=O)O3)[C@H]21 | 12.5 µM (active) | 
47 | NC(=O)NO |  | inactive
48 | COCCOc1cc2cc(C(=O)NC3CCN(C(C)C)CC3)n(CC(=O)Nc3ccc(Cl)cn3)c2cn1 |  | inactive
49 | COc1ccc(-n2nc(C(F)F)cc2-c2ccc(S(C)=O)cc2)cc1 (centres undefined) |  | inactive
50 | CC(C)(O)c1coc(S(=O)(=O)NC(=O)Nc2c3c(cc4c2CCC4)CCC3)c1 |  | inactive
51 | CCNc1ccccc1 |  | inactive
52 | CC(C)CCCCCCOC(=O)c1ccc(C(=O)OCCCCCCC(C)C)c(C(=O)OCCCCCCC(C)C)c1 |  | inactive
53 | CCCCC(CC)COC(=O)CCCCCCCCC(=O)OCC(CC)CCCC (centres undefined) |  | inactive
54 | Cn1c(=O)cc(Oc2ccc(F)cc2F)c2cnc(NCC(C)(C)O)nc21 |  | inactive
